A short description of assay [1]: qHTS assay to identify small molecule antagonists of the thyroid receptor (TR) signaling pathway - cell viability counter screen (AID 743064). Further: nearly all actives have a fitted effect of over 50% in size. Further: potency means the concentration at half of the fitted maximal effect. The procedure, abridged:
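In-well cytotoxicity read by CellTiter-Fluor (30 min, 37 C) following 23.5 h exposure of GH3 cells bearing a TRE-luciferase sensor. Compounds were added alongside 1 nM (final) T3 to drive TR transactivation.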
For orientation: In qHTS, concentration-response curves come from the screen itself.

For assay [2], the system named is thyroid hormone receptor (rat, GH3 cells). Briefly: qHTS assay to identify small molecule agonists of the thyroid receptor (TR) signaling pathway (AID 743066; calls by dose curve).
Assay [3] addresses Estrogen receptor (Homo sapiens) (UniProt P03372). Kind of assay: qHTS assay to identify small molecule antagonists of the estrogen receptor alpha (ER-alpha) signaling pathway (AID 743069; active means well fitted curve in the direction sought with a large enough effect in the signal ratio in the repeat runs, not every such curve was filed as active; inconclusive means weak or mixed curves, or effect the other way; inactive means no such curve, though single readings can be large or run the other way; the % refers to the signal ratio; further: potency means the concentration at half of the fitted maximal effect). The procedure, abridged: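 ER-alpha-UAS-bla GripTite HEK293 line; 2% charcoal-stripped FBS overnight; plated, 4 hr 37C/5% CO2; cpd in DMSO + 17beta-estradiol, 18 hr 37C; LiveBLAzer B/G FRET substrate 2 hr RT; fluorescence intensity.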

A short description of assay [4]: qHTS assay to identify small molecule antagonists of the estrogen receptor alpha (ER-alpha) signaling pathway - cell viability counter screen (AID 743074; calls by dose curve;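 further: HEK293 cells carrying ER-alpha-UAS-bla reporter stimulated with 17beta-estradiol; nearly all actives have a fitted effect of over 45% in size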).
In assay [5] the target is Estrogen receptor (Homo sapiens) (UniProt P03372). Kind of assay: qHTS assay to identify small molecule agonists of the estrogen receptor alpha (ER-alpha) signaling pathway (AID 743075; calls by dose curve;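 further: HEK293 GripTite cells with ER-alpha and UAS-driven beta-lactamase reporter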; further: potency means the concentration at half of the fitted maximal effect).
Assay [6] has the same target. Briefly: qHTS assay to identify small molecule agonists of the estrogen receptor alpha (ER-alpha) signaling pathway using the BG1 cell line (AID 743079). Further: nearly all actives have a fitted effect of over 20% in size. Further: potency means the concentration at half of the fitted maximal effect.
A short description of assay [7]: qHTS assay to identify small molecule antagonists of the estrogen receptor alpha (ER-alpha) signaling pathway using the BG1 cell line (AID 743080; calls by dose curve; further: series mostly up to about 70 µM; nearly all actives have a fitted effect of over 25% in size). The procedure, abridged: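 Antagonist mode: compounds in DMSO were pinned onto BG1-Luc-4E2 cells alongside 17beta-estradiol agonist, incubated 21.5 h, and ERE-driven luciferase measured with ONE-Glo. Cytotoxicity was multiplexed using CellTiter-Fluor fluorescence.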

Assay [8] is described as follows: qHTS assay to identify small molecule antagonists of the estrogen receptor alpha (ER-alpha) signaling pathway using the BG1 cell line - cell viability counter screen (AID 743081).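 Further: compound given together with 17beta-estradiol as the ER stimulus; nearly all actives have a fitted effect of over 45% in size.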 Further: potency means the concentration at half of the fitted maximal effect.
The next assay concerns the target Aromatase (Homo sapiens) (UniProt P11511). Kind of assay: qHTS assay to identify aromatase inhibitors (AID 743083). Further: nearly all actives have a fitted effect of over 55% in size. Further: potency means the concentration at half of the fitted maximal effect.
Assay [9] can be described thus: qHTS assay to identify small molecule antagonists of the thyroid receptor (TR) signaling pathway (AID 743065). Further: nearly all actives have a fitted effect of over 55% in size. Further: potency means the concentration at half of the fitted maximal effect. The method in brief: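 Antagonism measured as loss of luciferase signal in GH3 cells stably carrying a TRE-luciferase reporter, co-treated with compound and T3 (1 nM final) for 23.5 h at 37 C. Viability was read in the same well by CellTiter-Fluor.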

The structures appear in SMILES notation. Activity calls are given as the source filed them. Unless noted, the call rests on the fitted dose curve; in most records, active means well fitted curve in the direction sought with a large enough effect in the repeat runs; inconclusive means weak or mixed curves; inactive means no such curve, though single readings can be large; an effect the other way counts as inactive or inconclusive.

Data on 26 compounds can be found in PubChem BioAssay (Tox21).

Aromatase (Homo sapiens), sequence (P11511 whole entry, looked up): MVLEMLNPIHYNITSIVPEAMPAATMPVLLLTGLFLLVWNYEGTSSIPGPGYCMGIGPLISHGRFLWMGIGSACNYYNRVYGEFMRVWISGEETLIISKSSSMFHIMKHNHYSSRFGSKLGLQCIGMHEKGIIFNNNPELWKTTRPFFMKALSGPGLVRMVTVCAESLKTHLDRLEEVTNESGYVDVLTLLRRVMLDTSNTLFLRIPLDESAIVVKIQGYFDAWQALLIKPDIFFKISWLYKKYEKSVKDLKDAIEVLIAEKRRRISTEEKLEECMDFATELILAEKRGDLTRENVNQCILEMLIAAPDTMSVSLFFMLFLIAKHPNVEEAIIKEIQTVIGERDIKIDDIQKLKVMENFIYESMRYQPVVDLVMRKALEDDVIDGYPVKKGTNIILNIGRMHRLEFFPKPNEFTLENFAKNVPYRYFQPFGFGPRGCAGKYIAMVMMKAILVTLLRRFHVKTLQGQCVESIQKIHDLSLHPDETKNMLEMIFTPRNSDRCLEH
Estrogen receptor (Homo sapiens), sequence (P03372 whole entry, looked up): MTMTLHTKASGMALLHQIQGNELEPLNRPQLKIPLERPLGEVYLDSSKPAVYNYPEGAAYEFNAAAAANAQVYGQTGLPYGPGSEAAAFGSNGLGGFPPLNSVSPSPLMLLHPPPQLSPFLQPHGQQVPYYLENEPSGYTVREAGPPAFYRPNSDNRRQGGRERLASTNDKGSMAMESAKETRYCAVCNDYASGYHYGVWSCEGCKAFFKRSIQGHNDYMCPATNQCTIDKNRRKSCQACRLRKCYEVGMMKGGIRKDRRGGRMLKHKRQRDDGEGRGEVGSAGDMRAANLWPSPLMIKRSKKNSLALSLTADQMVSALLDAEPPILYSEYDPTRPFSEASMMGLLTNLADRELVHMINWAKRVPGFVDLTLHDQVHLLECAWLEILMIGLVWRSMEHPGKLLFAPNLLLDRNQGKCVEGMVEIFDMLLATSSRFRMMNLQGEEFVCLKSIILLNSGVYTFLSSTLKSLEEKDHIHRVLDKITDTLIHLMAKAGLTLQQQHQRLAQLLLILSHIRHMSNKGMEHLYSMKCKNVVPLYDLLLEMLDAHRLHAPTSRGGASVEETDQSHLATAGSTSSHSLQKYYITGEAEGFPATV

For the compound `CC[C@H](C)[C@H](N)C(=O)O`, the Potency entry in assay [1], in assay [2], in assay [3], in assay [5], in assay [6] and in assay [7] was “inactive” in each case. Besides, the Potency result (in assay [8]; with Aromatase (Homo sapiens)) was “inactive” in each case. In addition, the outcome in assay [4] was inactive.
For `O=C(Nc1ccccc1)OCC(CN1CCCCC1)OC(=O)Nc1ccccc1` (stereo not given), the Potency in assay [1] is 10.1 µM (active). Besides, the Potency result in assay [2], in assay [3], in assay [5], in [6], in [7] and in assay [8] was “inactive” in each case. For the same compound, in the assay with Aromatase (Homo sapiens), the Potency entry is “inactive”. In addition, the compound was called inactive in assay [4].
Consider `Oc1ccc(C(O)CNCCCCCCNCC(O)c2ccc(O)c(O)c2)cc1O` (stereo not given), for which the Potency in [1] is 15 µM (active). In addition, the Potency result (in assay [2]; in [7]; in the assay with Aromatase (Homo sapiens)) was “inactive” in each case. In addition, the compound was classed as inactive in assay [4].
Turning to `SC1CCCC1`, the Potency entry in assay [1], in assay [2], in [3], in assay [5], in assay [7] and in [8] was “inactive” in each case. In addition, the Potency entry with Aromatase (Homo sapiens) was “inactive”. Also, in [4], the call was inactive.
For the compound `Cc1ccc(C)o1`, the Potency entry (in assay [1]; in assay [2]; in assay [8]; with Aromatase (Homo sapiens)) was “inactive” throughout. Also, the result in assay [4] was inactive.
Regarding `Nc1nc(CC(=O)O)cs1`, the Potency entry (in assay [1]; in assay [2]; in [8]; with Aromatase (Homo sapiens)) was “inactive” throughout. Also, the result in assay [4] was inactive.
Regarding `CC(=O)CC(=O)c1ccccc1`, the Potency result in assay [1], in [2], in assay [3], in [5], in assay [7] and in assay [8] was “inactive” in each case. Also, the Potency result in the assay with Aromatase (Homo sapiens) is “inactive”. Moreover, the compound was classed as inactive in assay [4]. Moreover, the Potency in assay [6] is 34.6 µM (active).
In the case of `CCCCOc1cc(C(=O)OCCN(CC)CC)ccc1N`, the Potency result in assay [1], in assay [2], in [3], in assay [5], in [6] and in [7] was “inactive” throughout. In addition, the Potency entry (in assay [8]; in the assay with Aromatase (Homo sapiens)) was “inactive” in each case. Further, in assay [4], the result was inactive.
`CN(C)CCCNCCCN`: the Potency entry (in assay [1]; in assay [3]; in [7]; in assay [8]; with Aromatase (Homo sapiens)) was “inactive” throughout. The compound was called inactive in [4].
For the compound `NC(N)=NN=C(/C=C/c1ccc([N+](=O)[O-])o1)/C=C/c1ccc([N+](=O)[O-])o1`, the Potency in assay [1] was 1.68 µM (active); in assay [5] it was 4.77 µM [activator] (active); in assay [8], 23.7 µM (active); in the assay with Aromatase (Homo sapiens), 7.5 µM (active). For the same compound, the result in assay [4] was inactive.
In the case of `C=CC(=O)OCC(C)OCC(C)OCC(C)OC(=O)C=C` (stereo not given), the Potency in assay [1] is 38.6 µM (active); in assay [5] it was 61.7 µM [activator] (active); in the assay with Aromatase (Homo sapiens) it was 43.3 µM (active). In addition, the compound was called inactive in [4]. For the same compound, in assay [8], the Potency entry is “inactive”.
As for `CCCCCCOC(=O)CCC`, the Potency entry (in assay [1]; in assay [8]; with Aromatase (Homo sapiens)) was “inactive” each time.
In the case of `CCc1nn(C2CCCCC2)c2cc(C3(C#N)CCC(C(=O)O)CC3)ccc12` (stereo not given), the Potency in [1] is 34.4 µM (active); in assay [3], 13.8 µM [inconclusive] (active); in the assay with Aromatase (Homo sapiens), 38.6 µM (active). In assay [4], the call was inactive. Also, the Potency result in [6], in assay [7] and in [8] was “inactive” each time.
Consider `O=C1CCCCCO1`, for which the Potency result in assay [9], in [2], in assay [3], in assay [5], in assay [6] and in assay [7] was “inactive” in each case. In addition, the Potency entry (in assay [8]; with Aromatase (Homo sapiens)) was “inactive” each time. Besides, the result in assay [4] was inactive.
With `CN1CCC(=C2c3ccccc3CCc3sccc32)CC1`, in assay [1], the Potency is 21.1 µM (active). The Potency result (in [3]; in [5]; in [7]; in assay [8]; with Aromatase (Homo sapiens)) was “inactive” in each case. In addition, the compound was called inactive in assay [4].
As to `Cc1cc(O)ccc1N`, the Potency was 30.8 µM (active) in assay [1] and 54.8 µM (active) in the assay with Aromatase (Homo sapiens). The Potency result in [3], in assay [5], in assay [6] and in assay [8] was “inactive” throughout. Also, the result in assay [4] was inactive.
For the compound `O=S1(=O)N=C(O)c2ccccc21`, the Potency entry (in assay [1]; in [8]; in the assay with Aromatase (Homo sapiens)) was “inactive” each time. Moreover, in assay [4], the outcome was inactive.
Turning to `COCCO`, the Potency entry in [1], in assay [3], in assay [5], in [6], in assay [7] and in assay [8] was “inactive” in each case. Further, in the assay with Aromatase (Homo sapiens), the Potency entry is “inactive”. Moreover, the compound was classed as inactive in [4].
As for `CCN(CC)CCOC(=O)C1(c2ccccc2)CCCC1`, the Potency result in [9], in assay [2], in [3], in [5], in assay [6] and in assay [7] was “inactive” in each case. Moreover, the Potency result (in assay [8]; with Aromatase (Homo sapiens)) was “inactive” each time. Besides, the compound was called inactive in assay [4].
Regarding `CCCC(=O)OCC`, the Potency entry in [9], in [2], in [3], in [5], in assay [6] and in assay [7] was “inactive” throughout. Further, the Potency entry (in assay [8]; with Aromatase (Homo sapiens)) was “inactive” each time. In addition, the result in assay [4] was inactive.
For `O=S1(=O)c2cccc3cccc(c23)N1CCCN1CCN(c2ccc(F)cc2)CC1`, the Potency result (in assay [1]; in [2]; in assay [5]; in assay [8]; in the assay with Aromatase (Homo sapiens)) was “inactive” each time.
With `Cc1occc1S`, the Potency result in [1], in [3], in assay [5], in [6], in [7] and in assay [8] was “inactive” each time. Moreover, the Potency result with Aromatase (Homo sapiens) was “inactive”. Further, in assay [4], the result was inactive.
With `O=C(O)Cn1c(C(=O)Nc2nc(-c3ccccc3Cl)cs2)cc2ccccc21`, the Potency in [9] was 26.6 µM (active). In addition, the Potency entry in [2], in assay [3], in [5], in assay [6], in assay [7] and in assay [8] was “inactive” throughout. Also, the Potency result with Aromatase (Homo sapiens) was “inactive”.
For `CCOc1ccc(NC(=O)CC(C)=O)cc1`, the Potency result (in [1]; in [8]; with Aromatase (Homo sapiens)) was “inactive” throughout. In addition, the compound was called inactive in assay [4].
For `CC(=O)OCCc1ccccc1`, the Potency result in assay [9], in [2], in [3], in assay [5], in assay [6] and in [7] was “inactive” in each case. Besides, the Potency result (in assay [8]; with Aromatase (Homo sapiens)) was “inactive” each time. In [4], the compound was called inactive.
`CCCOc1ccc2nc(NC(=O)OC)[nH]c2c1`: the Potency in assay [9] was 0.422 µM (active). Moreover, the Potency entry (in assay [2]; in assay [3]; in [6]; in assay [7]; in assay [8]; in the assay with Aromatase (Homo sapiens)) was “inactive” throughout. In addition, the call in assay [4] was inactive.
